IL1B secr inh: inflammasome signaling inhibition, IL-1 beta readout; THP-1 LPS/ATP IL-1B secretion, AlphaLISA, 16 h; hits give low values; activity change, % at 57.5 µM; actives 4.7% (n = 360,000); in the data active = activity change below about -50%; inconclusive = mostly about -30% to -49%; also: % is scaled to controls: 0 for no effect and ±100 for the full control effect
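THP-1 cells pretreated 1 hr with compounds (up to 57.5 uM final), then stimulated with LPS (250 ng/mL final) plus ATP (1.25 mM final); secreted IL-1B measured by AlphaLISA after 16 hr, decreased signal indicating inhibition.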
HepG2 viability: kills HepG2 cells in TGF-b inhibitor counter-screen. AID 588856. Potency, µM (highest dose often 46.1 µM), without a hit: top-dose activity change, negative = cytotoxicity, usual class: cytotoxic. actives 0.76% (n = 410,000). HepG2 CAGA-GFP viability, ATP luminescence, 18 h; also: potency is read from the fitted curve at half-maximal effect
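HepG2 CAGA-GFP cells (1000/well, DMEM with 1% FBS) received compound, then TGF-beta at 500 pg/mL final, and were incubated 18 hours at 37 degrees C. Viability was read by CellTiter-Glo luminescence. Media-only wells were set as complete cell-killing and DMSO as no toxicity.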
TDP1 block: blocks human tyrosyl-DNA phosphodiesterase 1; Q9NUW8; recombinant TDP1, AlphaScreen DNA substrate cleavage; Potency, µM (series often up to 130 µM), for inactives: at the top dose activity change, negative = inhibition, hits mostly inhibitors; actives 0.28% (n = 350,000); AID 485290; also: potency is read from the fitted curve at half-maximal effect; % is scaled to controls: 0 for no effect and ±100 for the full control effect; nearly all actives have a fitted effect of over 40% in size
Target sequence (Q9NUW8 whole entry, looked up): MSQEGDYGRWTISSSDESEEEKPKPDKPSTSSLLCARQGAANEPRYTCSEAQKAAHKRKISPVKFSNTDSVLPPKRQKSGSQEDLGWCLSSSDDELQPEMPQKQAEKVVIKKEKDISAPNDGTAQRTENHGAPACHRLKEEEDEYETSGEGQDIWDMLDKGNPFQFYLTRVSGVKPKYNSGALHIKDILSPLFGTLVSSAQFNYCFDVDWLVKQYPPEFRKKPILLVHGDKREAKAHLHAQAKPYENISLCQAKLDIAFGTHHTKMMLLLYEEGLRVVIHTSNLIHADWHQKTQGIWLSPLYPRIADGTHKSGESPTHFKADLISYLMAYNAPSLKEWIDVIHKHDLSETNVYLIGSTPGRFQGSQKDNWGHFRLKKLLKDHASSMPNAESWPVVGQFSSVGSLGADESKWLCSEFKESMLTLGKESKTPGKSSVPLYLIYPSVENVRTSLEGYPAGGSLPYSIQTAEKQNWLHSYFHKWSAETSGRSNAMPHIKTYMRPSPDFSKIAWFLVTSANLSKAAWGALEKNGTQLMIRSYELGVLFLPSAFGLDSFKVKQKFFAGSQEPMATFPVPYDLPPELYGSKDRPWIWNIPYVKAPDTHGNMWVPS
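Signal: AlphaScreen proximity between streptavidin donor and anti-FITC acceptor beads on intact substrate. Reaction: Tdp1 1 nM, substrate 15 nM final, 5 min RT after 15 min compound preincubation.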
TDP1 cell noCPT: qHTS for Inhibitors of human tyrosyl-DNA phosphodiesterase 1 (TDP1): qHTS in cells in absence of CPT | Potency, µM (top dose mostly 46.2 µM), for the others: top-dose activity change, negative = growth inhibition, actives largely listed as inhibitors | DT40 Tdp1-/- hTDP1 cells, no CPT, ATP luminescence, 48 h | AID 686978, 2013 | actives 15% (n = 420,000); also: potency is read from the fitted curve at half-maximal effect; % is scaled to controls: 0 for no effect and ±100 for the full control effect; nearly all actives have a fitted effect of over 55% in size
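Growth of hTDP1-complemented DT40 Tdp1-knockout cells is measured by ATP luminescence after at least 48 hr compound exposure at 37 °C, with DMSO substituting for the 20 nM CPT used in the parallel screen.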
TGFb SMAD3 inh: inhibitors of TGF-b signaling; HepG2 CAGA-GFP TGF-b/SMAD3 reporter, GFP fluorescence, 18 h; TGF-beta stimulated, 500 pg/mL final; Potency, µM (top dose mostly 46.1 µM), for the others: at the top dose activity, negative = inhibition, most hits filed as inhibitors; actives 1.2% (n = 410,000); AID 588855; also: potency is read from the fitted curve at half-maximal effect; % is scaled to controls: 0 for no effect and ±100 for the full control effect; nearly all actives have a fitted effect of over 65% in size
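HEPG2 CAGA-GFP, 1000 cells/well; 2 h settle, 37 C; cpd via pin tool; TGF-b 500 pg/mL final; 18 h, 37 C; GFP imaging ex488/em500-530; %Activity normalised to -TGF-b and +DMSO controls; CRC fit, curve class.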
DT40 TDP1 CPT: DT40-hTDP1 cell growth loss with CPT. chicken DT40 Tdp1-/-;hTDP1 cells + 20 nM CPT, ATP luminescence, 48 h. Potency, µM (series often up to 46.2 µM), inactives show at the highest dose activity change, negative = growth inhibition, most hits filed as inhibitors. actives 12% (n = 420,000); also: potency is read from the fitted curve at half-maximal effect; % is scaled to controls: 0 for no effect and ±100 for the full control effect; nearly all actives have a fitted effect of over 55% in size
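Chicken DT40 Tdp1-/- cells stably complemented with human TDP1 were seeded at 400 cells/well in medium containing 20 nM camptothecin, exposed to pin-transferred compounds, and grown at 37 °C for at least 48 hr. Viability was read as ATP luminescence.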
* hit, by the source's call; ? = inconclusive; . = no result given; [ ] = remark or other dose. This is a sample that favours compounds with a hit; in the whole collection about 19% have one here. Unless noted, calls follow the shape of the dose curve; as a rule, active = well fitted curve in the direction sought with a large enough effect; inconclusive = small, poorly fitted or top-dose-only effect, or another doubt; inactive = no such curve, though single readings can be large; an effect the other way counts as inactive or inconclusive.

SMILES	IL1B secr inh	HepG2 viability	TDP1 block	TDP1 cell noCPT	TGFb SMAD3 inh	DT40 TDP1 CPT
CCN(Cc1ccccc1)Cc1c(O)ccc2c(=O)c(-c3ccccc3Cl)coc12	.	-3%	.	-10%	7%	0%
CC[C@H](C)[C@H](NC(=O)[C@H](CCC(=O)O)NC(=O)[C@@H](N)CO)C(=O)N[C@@H](CCC(N)=O)C(=O)N[C@@H](CC(C)C)C(=O)N[C@@H](CCSC)C(=O)N[C@@H](Cc1cnc[nH]1)C(=O)N[C@@H](CC(N)=O)C(=O)N[C@@H](CC(C)C)C(=O)NCC(=O)N[C@@H](CCCCN)C(=O)N[C@@H](Cc1cnc[nH]1)C(=O)N[C@@H](CC(C)C)C(=O)N[C@@H](CC(N)=O)C(=O)N[C@@H](CO)C(=O)N[C@@H](CCSC)C(=O)N[C@@H](CCC(=O)O)C(=O)N[C@@H](CCCNC(=N)N)C(=O)N[C@H](C(=O)N[C@@H](CCC(=O)O)C(=O)N[C@@H](Cc1c[nH]c2ccccc12)C(=O)N[C@@H](CC(C)C)C(=O)N[C@@H](CCCNC(=N)N)C(=O)N[C@@H](CCCCN)C(=O)N[C@@H](CCCCN)C(=O)N[C@@H](CC(C)C)C(=O)N[C@@H](CCC(N)=O)C(=O)N[C@@H](CC(=O)O)C(=O)N[C@H](C(=O)N[C@@H](Cc1cnc[nH]1)C(=O)N[C@@H](CC(N)=O)C(=O)N[C@@H](Cc1ccccc1)C(=O)O)C(C)C)C(C)C	.	.	12%	.	.	.
COc1cccc(OCc2cc(=O)n3cc(C)sc3n2)c1	.	-8%	-4%	?	-1%	-25%
Cn1c(NCc2ccccc2F)nc2cc(-c3cccc(C(F)(F)F)c3)sc2c1=O	26	-14%	.	15µM*	5%	13µM*
CNC(=S)NC1CC2CCC(C1)N2Cc1ccccc1 (centres undefined)	9	-7%	-1%	-4%	-1%	-4%
Cc1ccc(-c2nc3ccc(Cl)cn3c2CC2CCCCC2)cc1	-22	-12%	.	?	-5%	-20%
Cc1nc(-c2ccc(S(=O)(=O)Nc3ccc(C)c(N(C)C)c3)cc2)co1	.	-23%	7%	18µM*	-4%	7.3µM*
Cc1cccc(-c2nc(SCC(=O)NCC3CCCO3)c3c(=O)n(C)c(=O)n(C)c3n2)c1 (centres undefined)	.	-4%	3%	0%	2%	-7%
O=S1(=O)N[C@@H](Cc2ccccc2)COc2cc(N3CCSCC3)ccc21	0	.	.	-24%	.	-1%
CCOCCn1c(=O)c2c(nc3n2CCN3c2ccc(C)c(C)c2)n(C)c1=O	.	6%	?	-5%	-9%	4%
COc1ccc(/C=C2\C(=O)NC(=O)c3ccccc32)cc1OC	51	-3%	.	1.5µM*	-6%	1.6µM*
CCN(CC)S(=O)(=O)c1ccc(N2CCCC2)c(NS(=O)(=O)c2ccc(F)cc2)c1	-1	-25%	-2%	15µM*	-2%	?
CCOC(=O)c1ccccc1NC(=O)COc1coc(CN2CCc3ccccc32)cc1=O	15	-13%	2%	?	-16%	?
CCc1nn(CC(=O)NCCc2ccc(OC)cc2OC)c(=O)c2cc3c(OC)cccc3n12	.	-5%	-1%	?	-14%	?
CC(C)(C)OC(=O)[C@H](Cc1ccccc1)NC(=O)c1nc[nH]c1C(=O)N1CCN(c2ccccc2)CC1	10	3%	.	?	?	?
CCCCOc1cccc(NC(=O)c2cccc(C(=O)Nc3cccc(OCCCC)c3)c2)c1	.	2%	-7%[12.3 µM]	7.3µM*	0%	18µM*
COC(=O)N1C2CC3(C)C=C(C)OC1(C)C3c1ccccc12 (centres undefined)	.	.	9%[12.3 µM]	.	.	.
CS(=O)(=O)Nc1cccc(-c2ccc3ncnc(Nc4ccc(F)cc4)c3c2)c1	.	.	10%[56.1 µM]	?	.	18µM*
O=C(C=CC=Cc1ccccc1)c1ccc([N+](=O)[O-])cc1	-26	-3%	.	21µM*	20%	23µM*
Cc1ccc(-c2nc3ccc(C)cn3c2Cc2ccsc2)cc1	-29	-28%	.	15µM*	-20%	?
COc1ccccc1Cc1nc2ccccc2nc1SCC(=O)Nc1cccc(Cl)c1C	.	-9%	0%	1%	2%	20%

Source: PubChem BioAssay
